Source: PubChem BioAssay
Activity calls are given as the source filed them.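 How the source made its calls, unless noted: active means NADPH fluorescence slope more negative than the mean of all samples by about 3 SD, 99.7% confidence; inactive means the rest.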

How the values were obtained:
[1] = inhibitors of TNFa-induced NFkB p65 translocation, primary screen, imaging, HUVEC, MLSMR starter and 10KST1 sets (AID 438;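 active means inhibition above 20% together with a positive visual image hit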;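 further: compound added about 3h40 before a 20 min TNFalpha stimulation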;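 on inhibition: signal is the nuclear over cytoplasmic p65 intensity ratio per well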); settings: HUVEC TNFa-induced p65 nuclear translocation; cell count: measured here: nuclei count (cytotoxicity indicator), at 2.08 µM; inhibition: at 2 µM, stronger effect = higher value, 0% TNFa-plus-vehicle, 100% no-TNFa wells
[2] = reduction of polyQ htt aggregates in cells – imaging, exon1htt(103Q)mCFP cells, high-content imaging, primary screen (AID 483;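 active means visual image review flags a hit and inhibition of aggregation exceeds 20%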;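 further: compound exposure lasted 3 days before fixation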;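 on nuclei count: percent of the per-plate median nuclei count of sample wells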); settings: exon1htt(103Q)mCFP cell line, aggregate imaging, at 2 µM; inhibition of aggregation: stronger effect = higher value; nuclei count: measured here: cell count, toxicity
[3] = endothelial E-selectin expression blockers – imaging, HUVEC, immunofluorescence, MLSMR starter and 10KST1 sets, primary screen (AID 487;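 active means visually confirmed hit in the image check and inhibition above 20%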;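 on inhibition: signal is fraction of cell area covered by stained E-selectin grains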;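 on nuclei count: 100% = median nuclei count of all wells on the same plate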); settings: HUVEC TNFalpha-induced E-selectin immunofluorescence imaging, at 2 µM; inhibition: stronger effect = higher value; nuclei count: measured here: cell number, toxicity
[4] = target: Voltage-gated potassium channel subunit beta-2 (Rattus norvegicus) (UniProt P62483); test: inhibitors of rat Kvbeta2 reductase activity – biochemical, NADPH fluorescence, primary screen (AID 622;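 active means fluorescence slope higher than the sample average by over 3 SD, cut at about -0.22 in these data, passing the limit was not always enough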;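 further: slope of raw intensity against log time taken from 70 to 1610 s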); settings: recombinant KvBeta, 4-cyanobenzaldehyde reduction, at 10 µM, stronger effect = higher value
Chain of Voltage-gated potassium channel subunit beta-2 (Rattus norvegicus) (P62483 whole entry, looked up): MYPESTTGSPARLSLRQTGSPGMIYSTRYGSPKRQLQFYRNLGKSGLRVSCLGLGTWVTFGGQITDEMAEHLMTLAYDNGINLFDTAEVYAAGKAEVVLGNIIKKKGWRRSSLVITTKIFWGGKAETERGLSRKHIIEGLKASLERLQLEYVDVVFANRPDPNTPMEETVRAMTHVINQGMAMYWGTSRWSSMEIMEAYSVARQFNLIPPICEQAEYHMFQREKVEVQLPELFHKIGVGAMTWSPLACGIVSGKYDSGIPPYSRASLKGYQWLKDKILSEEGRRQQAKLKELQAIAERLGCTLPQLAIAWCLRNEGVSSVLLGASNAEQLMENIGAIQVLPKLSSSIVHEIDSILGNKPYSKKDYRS

[5] = target: Voltage-gated potassium channel subunit beta-2 (Rattus norvegicus) (UniProt P62483); test: enhancers of rat Kvbeta2 NADPH turnover – biochemical, NADPH fluorescence, primary screen (AID 623); settings: Recombinant KvBeta, NADPH fluorescence decrease slope, 10 min; at 10 µM; stronger effect = lower value;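 further: fluorescence intensity change per second fitted from 20 to 320 s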
[6] = target: Alpha-2C adrenergic receptor (Homo sapiens) (UniProt P18825); test: compounds altering alpha2C-coupled GIRK flux – cell-based, HEK293 alpha2C/GIRK1/2, thallium flux, primary screen (AID 624;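 active means fluorescence slope after compound addition differing from the mean of all screened samples at 99.7% confidence, in either direction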;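 further: slope of fluorescence ratio to pre-addition baseline per second over 15 to 24 s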); settings: thallium flux BTC fluorescence, at 10 µM, actives lie on both sides
Chain of Alpha-2C adrenergic receptor (Homo sapiens) (P18825 whole entry, looked up): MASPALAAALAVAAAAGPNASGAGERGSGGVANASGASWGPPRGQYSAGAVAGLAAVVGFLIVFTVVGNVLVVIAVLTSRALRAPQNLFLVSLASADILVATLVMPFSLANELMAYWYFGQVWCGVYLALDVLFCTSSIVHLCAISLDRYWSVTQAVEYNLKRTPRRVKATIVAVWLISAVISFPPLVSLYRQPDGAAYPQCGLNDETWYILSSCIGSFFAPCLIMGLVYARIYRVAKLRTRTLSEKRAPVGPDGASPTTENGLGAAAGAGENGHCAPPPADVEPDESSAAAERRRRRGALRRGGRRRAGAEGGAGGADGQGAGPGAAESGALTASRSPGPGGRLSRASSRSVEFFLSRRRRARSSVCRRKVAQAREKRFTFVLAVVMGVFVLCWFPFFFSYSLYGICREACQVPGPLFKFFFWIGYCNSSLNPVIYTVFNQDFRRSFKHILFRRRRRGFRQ

[7] = blockers of RIG-like receptor reporter activation – cell-based, Sendai virus stimulus, luciferase, 10K MLSCN set, TLR/RLR signaling modifier project, primary screen (AID 602276;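 active means inhibition at or above 50% at 10 µM; inactive means inhibition below 50%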;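 further: firefly luciferase from ISG56 promoter only with Renilla not read in this screen; 0% = Sendai virus plus DMSO and 100% = medium plus DMSO without virus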); settings: HEK293 RL24 IRF3 luciferase reporter, at 10 µM, stronger effect = higher value
[8] = TLR3 IRF3 reporter activation blockers – cell-based, poly I:C stimulus, luciferase, 10K MLSCN set, primary screen (AID 602277;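 active means inhibition of the reporter signal at or above 50%; inactive means inhibition below 50%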); settings: HEK293-TLR3 RL24 IRF3 luciferase reporter, at 10 µM, stronger effect = higher value

| SMILES | cell count [1] | inhibition [1] | inhibition of aggregation [2] | nuclei count [2] [%] | inhibition [3] | nuclei count [3] [%] | fluorescence slope [4] | NADPH fluorescence slope [5] | slope [6] | inhibition [7] | inhibition [8] |
| --- | --- | --- | --- | --- | --- | --- | --- | --- | --- | --- | --- |
| CC(=O)NC(Cc1ccccc1)C(=O)NC1CCN(C(=O)c2cnccn2)CC1 (stereo not drawn) | 991 | -1% (inactive) | -7% (inactive) | 136 | -54.3% (inactive) | 120 | -0.48 (inactive) | -2.5e-05 (inactive) | 0.00556 (inactive) | 12.1% (inactive) | 28.6% (inactive) |
| CCOC(=O)C1CCCN(CC(=O)NC2CC2)C1 (stereo not drawn) | 446 | 1.1% (inactive) | -11.4% (inactive) | 98.9 | -23.9% (inactive) | 101 | -0.318 (inactive) | -7.1e-05 (inactive) | 0.00531 (inactive) | 13.3% (inactive) | 15.3% (inactive) |
| CCCC(=O)Nc1nc2ccc(S(N)(=O)=O)cc2s1 | 718 | -1.8% (inactive) | -16.5% (inactive) | 102 | -9.7% (inactive) | 100 | -0.406 (inactive) | 5.8e-05 (inactive) | 0.00596 (inactive) | -18.7% (inactive) | -57.7% (inactive) |
| Cn1c(=N)n(CC(=O)O)c2ccccc21 | 681 | -13.8% (inactive) | 6.2% (inactive) | 114 | -51.5% (inactive) | 131 | -0.595 (inactive) | -2.3e-05 (inactive) | 0.00551 (inactive) | 9.99% (inactive) | 11.8% (inactive) |
| CCCc1cc(C(=O)Nc2sc3c(c2C#N)CCC3)no1 | 633 | -2.9% (inactive) | 11.9% (inactive) | 95.8 | -34.8% (inactive) | 116 | -0.568 (inactive) | -2.8e-05 (inactive) | 0.00643 (inactive) | 7.08% (inactive) | 10.9% (inactive) |
| O=C(Nc1cccc2ccccc12)N1CCOCC1 | 654 | -3.4% (inactive) | -12% (inactive) | 116 | -33.2% (inactive) | 106 | -0.341 (inactive) | -6.3e-05 (inactive) | 0.00634 (inactive) | 18.7% (inactive) | 23.7% (inactive) |
| O=S(=O)(Nc1ccc(Cc2ccncc2)cc1)N1CCCC1 | 848 | -3.6% (inactive) | -0.2% (inactive) | 111 | -102% (inactive) | 130 | -0.52 (inactive) | 1.2e-05 (inactive) | 0.00557 (inactive) | 1.91% (inactive) | 2.2% (inactive) |
| CCC(=O)N1Cc2ccccc2-c2ccccc2C1=O | 642 | 3% (inactive) | -14.4% (inactive) | 98.3 | 11% (inactive) | 126 | -0.618 (inactive) | -1.2e-05 (inactive) | 0.006 (inactive) | 12.1% (inactive) | 12.9% (inactive) |
| COCCn1c(SCC(=O)Nc2ccc3c(c2)OCCO3)nc2c(c1=O)SC(C)C2 (stereo not drawn) | 715 | -4.4% (inactive) | -19.9% (inactive) | 106 | -36.9% (inactive) | 116 | -0.413 (inactive) | 3.3e-05 (inactive) | 0.00496 (inactive) | -10.2% (inactive) | -0.542% (inactive) |
| O=C(Cn1cc2c(n1)CCCCC2)N1CCc2ccccc2C1 | 670 | 12% (inactive) | 15.4% (inactive) | 88.6 | 27.7% (inactive) | 85.1 | -0.631 (inactive) | 1.4e-05 (inactive) | 0.0057 (inactive) | -16% (inactive) | -17.6% (inactive) |
| CCOC(=O)C1CCCN(CCCc2ccccc2)C1 (stereo not drawn) | 361 | -17.4% (inactive) | -1.3% (inactive) | 118 | -32.5% (inactive) | 108 | -0.438 (inactive) | -2.5e-05 (inactive) | 0.00567 (inactive) | 6.58% (inactive) | 38% (inactive) |
| O=S(=O)(c1ccc(S(=O)(=O)N2CCN3CCCC3C2)cc1)N1CCCC1 (stereo not drawn) | 575 | -5.3% (inactive) | 31.8% (inactive) | 49.8 | 34.6% (inactive) | 85 | -0.359 (inactive) | -3.4e-05 (inactive) | 0.00601 (inactive) | 6.16% (inactive) | 28.2% (inactive) |
| Cn1c(/C=N/n2cnnc2)nc2ccccc21 | 448 | 3.5% (inactive) | -4.4% (inactive) | 114 | -12.1% (inactive) | 123 | -0.0404 (active) | -7e-06 (inactive) | 0.00495 (inactive) | 6.17% (inactive) | 35.3% (inactive) |
| Cc1sc(NC(=O)CSc2nc(N)n(CC(=O)c3ccccc3)n2)c(C#N)c1C | 403 | -0.8% (inactive) | -21.4% (inactive) | 111 | -61.6% (inactive) | 111 | -0.612 (inactive) | -2.1e-05 (inactive) | 0.00622 (inactive) | -14.5% (inactive) | -21.2% (inactive) |
| NC(=O)c1c(NC(=O)CN2CCCC2)sc2c1CCCC2 | 577 | 3% (inactive) | 5.3% (inactive) | 65.3 | 15.2% (inactive) | 84.6 | -0.599 (inactive) | -1.9e-05 (inactive) | 0.00312 (inactive) | -25.4% (inactive) | -70.1% (inactive) |
| COc1ccc(C2CC(c3ccco3)n3ncnc3N2)cc1 (stereo not drawn) | 458 | 6% (inactive) | -19.3% (inactive) | 59.7 | -21.1% (inactive) | 96.4 | -0.4 (inactive) | -6.8e-05 (inactive) | 0.00517 (inactive) | 9.66% (inactive) | 39.2% (inactive) |
| CCOC(=O)c1cc(C(C)(C)C)oc1CN | 667 | -1% (inactive) | 1.2% (inactive) | 98.7 | -1.1% (inactive) | 102 | -0.495 (inactive) | -4.4e-05 (inactive) | 0.00475 (inactive) | 15.2% (inactive) | 21.7% (inactive) |
| CCOC(=O)N1CCC(N(C(=O)Nc2cccc(OC)c2)C(C)CC)CC1 (stereo not drawn) | 534 | -4.4% (inactive) | -16.1% (inactive) | 44 | -60.6% (inactive) | 98.9 | -0.513 (inactive) | -3.9e-05 (inactive) | 0.00561 (inactive) | 12.2% (inactive) | 11.5% (inactive) |
| Cn1c(=O)[nH]c(=O)c2c1ncn2CCN1CCOCC1 | 696 | -12.1% (inactive) | -10.8% (inactive) | 107 | -6.5% (inactive) | 102 | -0.512 (inactive) | 1.1e-05 (inactive) | 0.00632 (inactive) | 8.85% (inactive) | 16.4% (inactive) |
| Cc1cccc(N2CCN(C(=O)Cn3nc(Cc4ccncc4)c4ccccc4c3=O)CC2)c1C | 895 | -5.5% (inactive) | 14.3% (inactive) | 103 | -72% (inactive) | 118 | -0.563 (inactive) | -4.2e-05 (inactive) | 0.00577 (inactive) | 4.52% (inactive) | 5.5% (inactive) |
| O=C(c1cc(-c2cccc(O)c2)on1)N1CCN(C(c2ccccc2)c2ccccc2)CC1 | 787 | 3.2% (inactive) | -5.2% (inactive) | 96.8 | -70.7% (inactive) | 116 | -0.601 (inactive) | -3.2e-05 (inactive) | 0.00689 (inactive) | 11% (inactive) | 25.8% (inactive) |
| Cc1ccc(-c2nnn(CC(=O)N(Cc3cccs3)C(C(=O)NC(C)(C)C)c3ccc(C)o3)n2)o1 (stereo not drawn) | 675 | -4% (inactive) | -2.3% (inactive) | 136 | -20.1% (inactive) | 137 | -0.361 (inactive) | -2.9e-05 (inactive) | 0.00454 (inactive) | 16.3% (inactive) | 20.6% (inactive) |
| Oc1ccc2cccnc2c1 | 719 | -12.9% (inactive) | -15.8% (inactive) | 100 | -44.3% (inactive) | 118 | -0.12 (active) | 2.2e-05 (inactive) | 0.00432 (inactive) | -2.36% (inactive) | 0.747% (inactive) |
| COc1cccc(C(=O)CN2CCC(NC(=O)NC3CCCCC3)CC2)c1 | 513 | -25.5% (inactive) | 10.5% (inactive) | 51.6 | -26.9% (inactive) | 114 | -0.393 (inactive) | -3.8e-05 (inactive) | 0.00349 (inactive) | 7.64% (inactive) | -12.8% (inactive) |
| COc1ccc(C2C(C(=O)N3CCC(C)CC3)c3ccccc3C(=O)N2C)cc1 (stereo not drawn) | 475 | -3.8% (inactive) | 12.4% (inactive) | 91.5 | -17.4% (inactive) | 101 | -0.54 (inactive) | -1.3e-05 (inactive) | 0.00505 (inactive) | -9.25% (inactive) | 12.2% (inactive) |
| Cc1ccc(N2C(=O)c3ccccc3C2Nc2cccnc2)nc1 (stereo not drawn) | 513 | -7.7% (inactive) | 2.4% (inactive) | 92.8 | -91.7% (inactive) | 138 | -0.585 (inactive) | 2e-05 (inactive) | 0.0064 (inactive) | -2.85% (inactive) | 4.9% (inactive) |
| Cc1cc(C(=O)CSc2nc3ccccc3[nH]2)c(C)n1C | 659 | 5.3% (inactive) | 7.6% (inactive) | 113 | -82.7% (inactive) | 123 | -0.59 (inactive) | -5.2e-05 (inactive) | 0.00445 (inactive) | -46.8% (inactive) | -155% (inactive) |
| COc1cccc(-n2ccnc2SCC(=O)N2CCc3ccccc32)c1 | 565 | -7.6% (inactive) | 3% (inactive) | 108 | 1.1% (inactive) | 89.7 | -0.536 (inactive) | -1e-05 (inactive) | 0.00609 (inactive) | -3.01% (inactive) | -5.47% (inactive) |
